Hit rate of the full screen: of about 16,000 compounds, about 5,800 (36%) were called active. About 23% were inconclusive and are not listed. Calls follow the shape of the dose curve; as a rule, active = well fitted curve in the direction sought with a large enough effect; inconclusive = small, poorly fitted or top-dose-only effect, or effect the other way; inactive = no such curve, though single readings can be large or run the other way. The list shows a part of the results.
% is scaled to controls: 0 for no effect and ±100 for the full control effect.

For this experiment, the target named is Cytochrome P450 2C19 (Homo sapiens) (UniProt P33261). The experiment in a line: Cytochrome panel assay with activity outcomes. To be noted: recombinant CYP, pro-luciferin dealkylation, luminescence, p450-cyp2c19; series mostly up to 57.1 µM; activity, negative = inhibition: at the top concentration.
Chain of Cytochrome P450 2C19 (Homo sapiens) (P33261 whole entry, looked up): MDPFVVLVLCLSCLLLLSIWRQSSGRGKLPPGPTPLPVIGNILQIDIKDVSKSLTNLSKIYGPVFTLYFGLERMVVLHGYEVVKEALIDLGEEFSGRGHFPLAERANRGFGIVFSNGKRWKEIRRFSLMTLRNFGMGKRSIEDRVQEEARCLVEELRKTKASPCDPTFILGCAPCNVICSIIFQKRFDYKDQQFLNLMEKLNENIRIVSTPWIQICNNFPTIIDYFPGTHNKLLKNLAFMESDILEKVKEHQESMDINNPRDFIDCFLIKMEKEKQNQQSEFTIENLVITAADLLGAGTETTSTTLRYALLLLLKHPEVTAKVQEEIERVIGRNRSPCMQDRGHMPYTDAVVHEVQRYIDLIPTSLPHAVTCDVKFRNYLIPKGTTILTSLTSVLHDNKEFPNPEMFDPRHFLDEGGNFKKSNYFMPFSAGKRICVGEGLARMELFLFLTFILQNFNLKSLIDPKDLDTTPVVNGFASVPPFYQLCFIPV
As to `S=c1nc[nH]c2c1ncn2Cc1ccco1`, the “activity, negative = inhibition” value was -0.307% [at 11.4 µM] (inactive).
On the same count and under the same terms, next, `CC(C)CO/N=C1/C[C@@H](O)[C@@H](O)[C@@H]2[C@@H]3C(=O)N(Cc4ccc5c(c4)OCO5)C(=O)[C@H]3CC[C@@H]12`: -22.9% [at 11.4 µM] (inactive).
For `O=c1c2ccc(Cl)cc2nc(-c2cccc(C(F)(F)F)c2)n1O`, the AC50 – broadly, the concentration at which the activity in the assay is half-maximal – is 14.1 µM (active).
`O=C(O)Cn1ccnc1[N+](=O)[O-]`: the activity, negative = inhibition was 4.05% [at 11.4 µM] (inactive).
As to `CC(=O)/C(=C\c1ccccc1F)C(=O)c1ccccc1`, the AC50 is 2 µM (active).
Still for that read-out and setting: next, `Cc1cc(Oc2ccccc2)nc(NCc2ccccc2)n1`: 3.16 µM (active); `Cc1cccc(CNc2ncncc2-c2ccccc2C)c1`: 1 µM (active); `CN(C)c1ccc(/C=C2\SC(=S)N(Nc3ncc(C(F)(F)F)cc3Cl)C2=O)cc1`: 20 µM (active).
Still for that read-out and setting: for `O=C1C(Cc2ccccc2)SC(=Nc2ccccc2)N1c1ccccc1` (centres undefined) the value was 3.16 µM (active).
`CN(C)Cc1ccccc1-c1nc(N2CCOCC2)c2ccccc2n1`: the “activity, negative = inhibition” value was 30.7% (inactive).
Same read-out and setting: next, `O=C1c2cccnc2C(O)N1C1CCCCC1` (centres undefined): -28.3% (inactive).
Regarding `CC(C)CO[C@H](c1ccc2c(c1)OCO2)[C@H](C)Br`, the AC50 was 0.0631 µM (active).
For the compound `CCSc1nc2nc(C)cc(C)n2n1`, the “activity, negative = inhibition” value is -1.22% (inactive).
Same read-out and setting: next, `COCCn1c(=O)c(-c2ccc(Cl)cc2)nc2cnc(N(C)C)nc21`: 6.88% (inactive).
For the compound `COc1ccc(NCc2nnc(SCc3ccccc3)n2-c2ccc(OC)cc2)cc1`, the half-maximal activity concentration (AC50) is 3.98 µM (active).
As to `CC1CCCCN1c1nc(-c2ccncc2)nc2ccccc12` (centres undefined), the AC50 is 0.355 µM (active).
In the case of `CN1CCC2(CC1)CCN(C(=O)c1cc(C(F)(F)F)cc(C(F)(F)F)c1)CC2`, the “activity, negative = inhibition” value was -21.7% (inactive).
In the case of `Cc1cc(C)n2nc(SCN3C(=O)c4ccccc4C3=O)nc2n1`, the AC50 is 2.51 µM (active).
For the compound `COC(=O)[C@H](C)[C@H]1C[C@]1(C)[C@H](NC(=O)OCc1ccccc1)c1ccccc1`, the half-maximal activity concentration (AC50) was 0.251 µM (active).
As to `N#Cc1cccc(-c2nc3cnc(N4CCOCC4)nc3n(C3CC3)c2=O)c1`, the “activity, negative = inhibition” value was -17.4% (inactive).
For `CC(C)=C[C@H]1[C@@H](C(=O)Oc2ccccc2C(C)C)C1(C)C`, the half-maximal activity concentration (AC50) is 1.26 µM (active).
`CN1CCN(c2ncc3nc(-c4ccc(Cl)cc4)c(=O)n(Cc4ccc(F)cc4)c3n2)CC1`: the “activity, negative = inhibition” value was -25.5% (inactive).
Same read-out and setting: next, `Cc1cc(C)cc(NC(=O)C/C(N)=N/O)c1`: -15.2% (inactive).
Consider `Cn1cccc1C(=O)N1CCC[C@@]2(CCN(c3ccccc3)C2)C1`, for which the half-maximal activity concentration (AC50) is 5.01 µM (active).
Same read-out and setting: for `C=CCNCCCCOc1c(Cl)cc(C)cc1Br` the value was 8.91 µM (active).
In the case of `COc1ccc2nc(SCC(=O)Nc3ccc4c(c3)OCCO4)[nH]c2c1`, the concentration at half-maximal activity (AC50) was 10 µM (active).
Consider `Cn1c(=S)c2[nH]c(SCCCc3ccccc3)nc2n(C)c1=O`, for which the “activity, negative = inhibition” value was -28.4% [at 11.4 µM] (inactive).
Take `Nc1ccc(N=Nc2c(S(=O)(=O)O)cc3ccccc3c2S(=O)(=O)O)cc1`: the activity, negative = inhibition is 1.46% [at 11.4 µM] (inactive).
Same read-out and setting: next, `CO[C@@H]1COC(=O)[C@@H](C)NC(=O)C/C=C\[C@@H](C)[C@H](NS(=O)(=O)c2ccc(C)cc2)COC(=O)[C@H](C)NC(=O)C/C=C\[C@H]1C`: 1.72% [at 11.4 µM] (inactive).
Consider `CCOC(=O)C1C(=O)C=C(c2ccc(NS(C)(=O)=O)cc2)CC1c1ccco1` (centres undefined), for which the AC50 was 14.1 µM (active).
Consider `COc1ccc(-c2cc(C(F)F)nc(-n3nc(C)cc3C)n2)cc1`, for which the half-maximal activity concentration (AC50) is 28.2 µM (active).
Consider `C[C@@H](c1ccccc1)N1C(=O)[C@@H]2[C@H]3C(=CC[C@H]2C1=O)C(=O)[C@H]1O[C@H]1[C@H]3O`, for which the activity, negative = inhibition was 18.8% [at 11.4 µM] (inactive).
On the same count and under the same terms, next, `Cc1cc(C(C)(C)C)c(OCCCN2CCOCC2)c(C(C)(C)C)c1`: -2.67% [at 11.4 µM] (inactive).
For the compound `O=C(CCS(=O)(=O)c1cccs1)N1CCN(c2ccc(F)cc2)CC1`, the AC50 was 0.891 µM (active).
On to `COc1ccc2[nH]cc(CCNc3ncnc4ccc(-c5cccc(C#N)c5)cc34)c2c1`, for which the AC50 was 7.94 µM (active).
As to `O=C(Nc1cccc(Cl)c1)Nn1cnnc1`, the activity, negative = inhibition is 11.3% [at 11.4 µM] (inactive).
For `CCOCCCn1cnc2c(c1=O)c1nc3ccccc3nc1n2-c1ccccc1`, the “activity, negative = inhibition” value is -8.6% (inactive).
As to `COC(=O)[C@@H]1CC[C@H](C)[C@@H](c2ccc(C)cc2)N1C(=O)c1ccc(/C=N\OC[C@@H]2O[C@H](c3ccccc3)C=C[C@@H]2Oc2ccc(OC)cc2)cc1`, the AC50 was 0.0501 µM (active).
For `O=C(c1cccc(F)c1)N1CCC2(CC1)CN(c1ccncc1)C2`, the concentration at half-maximal activity (AC50) is 3.16 µM (active).
Take `CCCn1c2c(c(O)c(C(=O)NCc3ccccc3)c1=O)CCCC2`: the AC50 was 17.8 µM (active).
Regarding `Cc1[nH]c2c(C)ccc(C)c2c1CC(=O)O`, the AC50 is 0.316 µM (active).
On to `COc1ccc(/C=N/NC(=O)c2cc(-c3ccc(C)cc3C)nc3ccccc23)cc1COC(C)=O`, for which the “activity, negative = inhibition” value is -34.6% (inactive).
In the case of `CC(C)(CO)Cc1cc(C(C)(C)C)c(O)c(C(C)(C)C)c1`, the AC50 is 25.1 µM (active).
As to `O=C(/C=C/c1ccco1)NC(=S)Nc1ccc(N2CCOCC2)c(Cl)c1`, the concentration at half-maximal activity (AC50) is 11.2 µM (active).
For the compound `CNc1nc(C)cc(C)c1S(=O)(=O)c1ccc(Cl)cc1`, the half-maximal activity concentration (AC50) is 0.708 µM (active).
The same measure, in the same setting: next, `Cc1ccc(C)c(-c2cc(C(=O)Nc3sc(C)c(C)c3C(N)=O)c3ccccc3n2)c1`: 2.24 µM (active).
As for `Cc1ccc(CCNC(=O)C2CC(c3ccccc3[N+](=O)[O-])=NO2)cc1` (centres undefined), the AC50 is 11.2 µM (active).
Consider `CSC(=NC#N)N1CCN(c2ccc(Cl)cc2)CC1`, for which the concentration at half-maximal activity (AC50) is 0.708 µM (active).
For `COc1ccc(CCNC[C@H](O)c2ccc(O)cc2)cc1OC`, the “activity, negative = inhibition” value was 13.4% (inactive).
As to `O=C(O)c1cccc(OCCO)c1`, the activity, negative = inhibition was 13.7% [at 11.4 µM] (inactive).
`COc1ccc2oc(=O)c(C(=O)Oc3ccc(NC(C)=O)cc3)cc2c1`: the AC50 is 15.8 µM (active).
On to `CCOc1ccc(C(CC(=O)O)NC(=O)COc2ccccc2)cc1` (centres undefined), for which the “activity, negative = inhibition” value was -6.04% (inactive).
Turning to `Cc1ccc(-n2ncc(N(C)C)c(Cl)c2=O)cc1`, the “activity, negative = inhibition” value is -22.8% (inactive).
Same read-out and setting: for `C[C@@H]1CN2[C@H](c3ccc(Br)cc3)[C@H](C)CC[C@H]2C(=O)O1` the value was -28.6% [at 11.4 µM] (inactive).
Consider `COc1cccc(-c2ccc3ncnc(Nc4ccccc4)c3c2)c1`, for which the half-maximal activity concentration (AC50) was 0.501 µM (active).
Turning to `O=C(N/N=C/c1cccc([N+](=O)[O-])c1)c1cc2c(ccc3ccccc32)o1`, the “activity, negative = inhibition” value is 5.13% (inactive).
Take `CON/C=C(\C=Nc1ccccc1)c1ncc(C(F)(F)F)cc1Cl`: the AC50 was 3.55 µM (active).
On the same count and under the same terms, next, `CC(C)(C)C(=O)[C@H]1[C@H](c2ccccc2)[C@@]2(N=C(c3ccccc3)OC2=O)C2c3ccccc3C=NN21` (some centres undefined): 1.12 µM (active).
Still for that read-out and setting: next, `Cc1ccccc1Cn1cc(NC(=O)CSc2nc3c(c(C(F)(F)F)n2)CCc2ccccc2-3)cn1`: 3.98 µM (active).

The values above are taken from PubChem BioAssay AID1851 (National Center for Advancing Translational Sciences (NCATS), 2009).
